Assay [1] relates to Wnt5a (protein binding on small-molecule microarray). The assay can be described thus: Wnt5a binders on small-molecule microarray, primary screen, biophysical, 635/667 nm fluorescence (AID 1142).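 Note: fluorescence read at 667 nm with signal to noise per printed feature.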 The note with it: 635 nm fluorescence, higher = more signal.
A short description of assay [2]: cell viability in Huh7 cells, primary screen, cytotoxicity control for HCV replication inhibitor project, CellTiter-Glo luminescence, basal, 48 h (AID 1143).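 Note: Huh7 hepatoma cells carrying a hepatitis C replication reporter with no stimulus; test concentration not given here.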 To be noted: Huh7 HCV replicon, higher = more signal, called active from +8 up or from −8 down.
Assay [3] is described as follows: P. aeruginosa biofilm formation inhibitors, primary screen, PAO1 strain, BacTiter-Glo luminescence, LB-PBS (AID 1144). To be noted: 12 h, higher = more signal.
The nature of assay [4]: CREB reporter modulators without forskolin, primary screen, cell-based, PC12, CRE-LacZ reporter, unstimulated (AID 1145). To be noted: no forskolin, luminescence, 4.5 h, higher = more signal, called active from +8 up or from −8 down.
A short description of assay [5]: CREB reporter modulators under forskolin, primary screen, cell-based, PC12, CRE-LacZ reporter, forskolin-stimulated (AID 1146).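 Note: PC12 cells with 6xCRE LacZ reporter stimulated by forskolin 10 µM; beta-galactosidase reporter signal reflecting CREB driven transcription.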 The note with it: luminescence, 4.5 h, higher = more signal, called active from +8 up or from −8 down.
Assay [6] addresses Streptavidin (Streptomyces avidinii) (UniProt P22629). The assay can be described thus: streptavidin binders on small-molecule microarray, primary screen, artefact control for SMM compound annotation, biophysical, 635/667 nm fluorescence (AID 1147).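 Note: signal reflects streptavidin binding to arrayed compounds as a control protein.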 The note with it: streptavidin binding, higher = more signal.
Assay [7] can be described thus: small-molecule binders of probe aInhba, primary screen, biochemical, small-molecule microarray, 635/667 nm fluorescence (AID 1148).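 Note: score merges 667nm spot fluorescence with signal-to-noise for antibody binding to printed compounds.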 The note with it: higher = more signal.
Assay [8] concerns the target Torsin-1A (Homo sapiens) (UniProt O14656). The assay can be described thus: torsin A binders from cell lysate, primary screen, small-molecule microarray, wild-type, 635/667 nm (AID 1149). To be noted: COS7 hTOR1A-WT lysate, 635 nm fluorescence, higher = more signal.
For assay [9] the target is unchanged. The assay can be described thus: small-molecule binders of mutant TOR1A in lysate, primary screen, cell lysate, small-molecule microarray, COS7 lysate, 635/667 nm fluorescence (AID 1150).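 Note: score pools 667 nm emission and signal to noise measuring lysate protein binding.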 To be noted: COS7 hTOR1A mutant lysate, 635 nm fluorescence, higher = more signal.
For assay [10], the system named is Sonic hedgehog protein (Shh). Put plainly: small-molecule binders of Shh protein, primary screen, biochemical, small-molecule microarray, 635/667 nm fluorescence (AID 1151).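 Note: Shh protein binding to compounds spotted on small-molecule microarray slides; score combines spot fluorescence intensity with signal-to-noise across triplicate slides.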 The note with it: small-molecule microarray binding, 635 nm fluorescence; higher = more signal.
Assay [11] in a line: E. coli DRC41 culture turbidity changes, primary screen, E. coli filamentation inducer project, strain DRC41, OD650, 48 h (AID 1152).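 Note: E. coli MC1000 strain DRC41 lacking acrAB efflux pump and sulA.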 The note with it: E. coli DRC41 (acrAB sulA), higher = more signal, called active from +8 up or from −8 down.
The nature of assay [12]: small-molecule binders of probe aLefty1, primary screen, biochemical, small-molecule microarray, 635/667 nm fluorescence (AID 1153).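 Note: score merges spot fluorescence with signal-to-noise ratio from the scanned slide images.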 To be noted: higher = more signal.
The nature of assay [13]: PSAC antagonists in infected red cells, primary screen, cell-based, P. falciparum Indochina, OD700, 1 h (AID 1154). The note with it: P. falciparum Indochina infected RBC osmotic lysis, higher = more signal, called active from +8 up or from −8 down.
Assay [14] is described as follows: PSAC antagonists in infected red cells, primary screen, cell-based, P. falciparum Indochina, OD700, 2 h (AID 1155).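 Note: lysis reports solute entry through the parasite surface anion channel PSAC; channel blockers reduce lysis of infected cells.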 The note with it: P. falciparum Indochina infected erythrocytes, osmotic lysis OD700; higher = more signal, called active from +8 up or from −8 down.
Assay [15] can be described thus: osmotic lysis modulators in infected erythrocytes, primary screen, PSAC antagonist project, cell-based, P. falciparum Indochina, OD700, 3 h (AID 1156). The note with it: higher = more signal, called active from +8 up or from −8 down.
Assay [16] in a line: PSAC antagonists in infected red cells, primary screen, cell-based, P. falciparum Indochina, OD700, 18 h (AID 1157). To be noted: P. falciparum Indochina infected erythrocytes, osmotic lysis OD700, 18 h; higher = more signal, called active from +8 up or from −8 down.
Assay [17] in a line: modulators of S6 phosphorylation in cells, primary screen, cell-based, A549, cytoblot, luminescence, serum-stimulated (AID 1158).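 Note: serum-stimulated A549 lung adenocarcinoma cells; signal is phosphorylated S6 detected by cytoblot immunostaining with HRP secondary.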 To be noted: A549 phospho-S6 cytoblot, 5 h, higher = more signal.
For assay [18], the target named is NADPH oxidase 2 (Homo sapiens) (UniProt P04839). Put plainly: NOX2-dependent H2O2 signal modulators, primary screen, NOX inhibitor project, cell-based, HEK293-NOX2, PMA-stimulated, Amplex Red fluorescence (AID 1159). Note: test concentration not given here. The note with it: 45 min, higher = more signal, called active from +8 up or from −8 down.
NADPH oxidase 2 (Homo sapiens), sequence (P04839 whole entry, looked up): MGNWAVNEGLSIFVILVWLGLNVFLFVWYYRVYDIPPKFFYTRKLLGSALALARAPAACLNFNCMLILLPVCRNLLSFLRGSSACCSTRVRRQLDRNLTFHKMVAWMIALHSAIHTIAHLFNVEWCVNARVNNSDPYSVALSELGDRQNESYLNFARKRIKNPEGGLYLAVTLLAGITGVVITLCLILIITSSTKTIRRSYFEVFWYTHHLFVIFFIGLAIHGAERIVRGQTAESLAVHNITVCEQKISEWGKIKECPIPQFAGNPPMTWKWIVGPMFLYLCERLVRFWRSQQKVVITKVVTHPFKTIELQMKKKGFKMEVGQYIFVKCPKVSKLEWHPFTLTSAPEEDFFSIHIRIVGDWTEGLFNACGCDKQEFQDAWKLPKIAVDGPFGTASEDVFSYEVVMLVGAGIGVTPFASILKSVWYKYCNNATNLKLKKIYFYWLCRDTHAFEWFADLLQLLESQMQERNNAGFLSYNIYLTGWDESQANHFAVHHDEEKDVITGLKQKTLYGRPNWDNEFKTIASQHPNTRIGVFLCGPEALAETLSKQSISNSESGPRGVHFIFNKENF
Assay [19] has as its target NADPH oxidase 4 (Homo sapiens) (UniProt Q9NPH5). The assay can be described thus: NOX4-dependent H2O2 signal modulators, primary screen, NOX inhibitor project, cell-based, HEK293-NOX4, tetracycline-induced, Amplex Red fluorescence (AID 1160). The note with it: 45 min, higher = more signal, called active from +8 up or from −8 down.
The target of assay [20] is NADPH oxidase 5 (Homo sapiens) (UniProt Q96PH1). The assay can be described thus: NOX5-dependent H2O2 signal modulators, primary screen, NOX inhibitor project, cell-based, HEK293-NOX5, Amplex Red fluorescence (AID 1161). The note with it: HEK293-NOX5, ionomycin, 45 min, higher = more signal.
NADPH oxidase 5 (Homo sapiens), sequence (Q96PH1 whole entry, looked up): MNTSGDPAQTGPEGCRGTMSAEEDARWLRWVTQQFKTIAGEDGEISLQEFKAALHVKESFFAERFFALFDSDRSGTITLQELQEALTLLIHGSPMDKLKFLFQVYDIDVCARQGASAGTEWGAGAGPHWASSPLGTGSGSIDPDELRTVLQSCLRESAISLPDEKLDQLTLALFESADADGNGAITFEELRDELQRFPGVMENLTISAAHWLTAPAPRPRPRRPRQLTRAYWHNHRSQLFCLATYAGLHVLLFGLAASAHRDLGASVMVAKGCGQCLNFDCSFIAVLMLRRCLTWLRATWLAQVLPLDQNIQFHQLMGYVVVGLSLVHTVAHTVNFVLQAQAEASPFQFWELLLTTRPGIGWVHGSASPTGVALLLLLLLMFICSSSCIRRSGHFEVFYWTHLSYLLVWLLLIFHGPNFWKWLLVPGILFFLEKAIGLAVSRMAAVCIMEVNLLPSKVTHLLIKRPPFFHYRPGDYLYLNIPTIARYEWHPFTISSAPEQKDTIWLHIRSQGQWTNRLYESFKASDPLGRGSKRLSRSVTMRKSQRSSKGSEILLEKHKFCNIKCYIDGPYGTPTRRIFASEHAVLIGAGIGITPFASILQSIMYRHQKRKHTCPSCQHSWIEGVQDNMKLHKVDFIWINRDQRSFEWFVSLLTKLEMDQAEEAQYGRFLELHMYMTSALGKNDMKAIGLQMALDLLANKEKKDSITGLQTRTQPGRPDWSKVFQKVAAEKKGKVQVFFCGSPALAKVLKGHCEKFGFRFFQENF

Calls of active or inactive are those of the source. Unless noted, the rule behind the calls is not given here.

Streptavidin (Streptomyces avidinii), sequence (P22629 whole entry, looked up): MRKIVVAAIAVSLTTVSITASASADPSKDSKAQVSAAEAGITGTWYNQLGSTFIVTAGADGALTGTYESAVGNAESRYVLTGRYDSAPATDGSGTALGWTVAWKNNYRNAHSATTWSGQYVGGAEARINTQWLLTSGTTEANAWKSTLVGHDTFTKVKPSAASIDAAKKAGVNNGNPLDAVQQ
NADPH oxidase 4 (Homo sapiens), sequence (Q9NPH5 whole entry, looked up): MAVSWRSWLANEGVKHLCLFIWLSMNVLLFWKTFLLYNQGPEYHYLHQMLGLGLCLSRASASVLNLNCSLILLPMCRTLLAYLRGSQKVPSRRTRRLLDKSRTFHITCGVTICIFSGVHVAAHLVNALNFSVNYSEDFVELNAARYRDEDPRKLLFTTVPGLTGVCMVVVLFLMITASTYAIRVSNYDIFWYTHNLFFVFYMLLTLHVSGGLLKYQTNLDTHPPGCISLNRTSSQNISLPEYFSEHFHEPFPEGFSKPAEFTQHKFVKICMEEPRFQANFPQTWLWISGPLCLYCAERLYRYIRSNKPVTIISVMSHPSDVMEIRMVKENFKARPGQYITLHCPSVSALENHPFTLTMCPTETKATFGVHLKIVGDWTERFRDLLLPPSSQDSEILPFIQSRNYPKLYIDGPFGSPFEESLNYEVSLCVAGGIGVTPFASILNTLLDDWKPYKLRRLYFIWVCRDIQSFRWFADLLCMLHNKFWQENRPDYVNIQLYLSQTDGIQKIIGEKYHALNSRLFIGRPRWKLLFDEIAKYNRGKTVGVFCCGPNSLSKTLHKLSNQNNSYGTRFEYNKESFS
Torsin-1A (Homo sapiens), sequence (O14656 whole entry, looked up): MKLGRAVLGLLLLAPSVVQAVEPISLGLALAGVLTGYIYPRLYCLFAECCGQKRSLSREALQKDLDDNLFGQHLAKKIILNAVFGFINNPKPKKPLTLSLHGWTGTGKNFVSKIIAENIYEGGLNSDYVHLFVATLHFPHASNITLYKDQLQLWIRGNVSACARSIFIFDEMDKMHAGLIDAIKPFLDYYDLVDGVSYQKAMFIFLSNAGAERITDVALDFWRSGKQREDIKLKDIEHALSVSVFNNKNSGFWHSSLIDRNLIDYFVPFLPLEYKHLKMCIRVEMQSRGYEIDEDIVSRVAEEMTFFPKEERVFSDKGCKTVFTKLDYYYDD

`C[N+](C)(C)CCCC[C@@H]1NC(=O)[C@@H]2C[C@H](C(=O)NCCCCCCN)[C@H](c3cccc(OCCO)c3)N2C1=O`: the composite z-score in [1] was 0.397; in assay [6], 1.67; in [7] it was 1.22; in the assay with Torsin-1A (Homo sapiens) [8], 0.85; with Torsin-1A (Homo sapiens) [9], 1.65; in assay [10] it was 0.691. The composite z-score in [12] came out at 2.07. Also, the z-score is 0.279 (inactive) in [2]; 0.32 (inactive) in assay [3]; 2.84 (inactive) in [4]; -0.618 (inactive) in assay [5]; 0.0598 (inactive) in [11]; 2.07 (inactive) in [13]. In addition, the z-score is 0.679 (inactive) in assay [14]; 0.837 (inactive) in assay [15]; 0.229 (inactive) in assay [16]; 0.38 in [17]; 0.827 (inactive) in assay [18]; 0.0305 (inactive) in assay [19]. Also, the z-score in [20] was found to be 0.559.

Take `CC(c1ccccc1)C(O)C1C=CC2C(=O)N(C)C(=O)C2N1Nc1ccccc1` (stereo not given): the composite z-score was 0.462 in assay [1]; 1.62 in [6]; 0.562 in assay [7]; 0.112 with Torsin-1A (Homo sapiens) [8]; 0.299 with Torsin-1A (Homo sapiens) [9]; -0.353 in assay [10]. Moreover, the composite z-score in assay [12] came out at 0.146. In addition, the z-score in [2] is 0.481 (inactive); in [3], -0.0225 (inactive); in assay [4], 0.0535 (inactive); in [5] it was -0.0744 (inactive); in [11], -1.14 (inactive); in [13], 0.627 (inactive). In addition, the z-score was 0.782 (inactive) in assay [14]; -0.0204 (inactive) in assay [15]; 0.999 (inactive) in assay [16]; -0.945 in assay [17]; -1.51 (inactive) in assay [18]; -3.77 (inactive) in assay [19]. This compound showed a z-score in assay [20] of -3.26.

Take `CC1=C2[C@@H](CCc3ccccc3)OB(O)C[C@@H]2[C@@H]2C(=O)N(Cc3ccccc3)C(=O)[C@@H]2C1`: the composite z-score is 0.0023 in assay [1]; -0.189 in [6]; -0.285 in assay [7]; 0.572 in the assay with Torsin-1A (Homo sapiens) [8]; 0.333 with Torsin-1A (Homo sapiens) [9]; 0.792 in [10]. In addition, the composite z-score in [12] is -0.301. The z-score was -0.23 (inactive) in [2]; 0.615 (inactive) in assay [3]; 0.39 (inactive) in assay [4]; -0.138 (inactive) in assay [5]; -0.42 (inactive) in assay [11]; 11.8 (active) in assay [13]. Also, the z-score in assay [14] is 1.28 (inactive); in [15] it was -0.633 (inactive); in assay [16], 0.55 (inactive); in assay [17], 0.433; in assay [18] it was -0.0748 (inactive); in [19], 0.167 (inactive). The z-score in assay [20] worked out at 0.587.

In the case of `C=C(COC)/C(=C/C[C@H](OC(=O)c1ccncc1)c1ccc(CO)o1)c1cnc2ccccc2c1`, the composite z-score in [1] is 0.304; in [6], 1.16; in assay [7], -0.0933; in the assay with Torsin-1A (Homo sapiens) [8], 0.299; with Torsin-1A (Homo sapiens) [9], 0.732; in [10] it was 2.07. The same compound came in with a composite z-score in assay [12] of 0.213. Also, the z-score in [2] was 0.114 (inactive); in assay [3], -0.268 (inactive); in assay [4], 0.303 (inactive); in assay [5] it was -0.499 (inactive); in assay [11], -0.504 (inactive); in assay [13], 6.19 (inactive). Moreover, the z-score in assay [14] was 0.807 (inactive); in assay [15], 1.35 (inactive); in assay [16], 0.307 (inactive); in assay [17], -0.959; in [18], 1.13 (inactive); in [19] it was -0.163 (inactive). Further, in [20], the z-score was -0.377.

With `CCCCCCCCCC(O)C1C=CC2C(=O)N(c3ccccc3)C(=O)C2N1Nc1cc(OC)c(OC)c(OC)c1` (stereo not given), the composite z-score in assay [1] is -0.128; in [6] it was 0.581; in [7] it was -0.0334; with Torsin-1A (Homo sapiens) [8] it was -1.45; with Torsin-1A (Homo sapiens) [9], -0.241; in assay [10] it was -0.511. This compound showed a composite z-score in [12] of 0.448. In addition, the z-score in assay [2] was -4.06 (inactive); in [3], 0.123 (inactive); in assay [4] it was 0.815 (inactive); in assay [5] it was -0.262 (inactive); in [11], -3.95 (inactive); in assay [13], 7.78 (inactive). The z-score is 1.84 (inactive) in [14]; -0.372 (inactive) in [15]; -0.449 (inactive) in assay [16]; 1.05 in assay [17]; -2.86 (inactive) in assay [18]; -4.13 (inactive) in [19]. The same compound registered a z-score in assay [20] of -2.67.

(Values after PubChem BioAssay.)
